ELG1 DNA repair = inhibitors of ELG1-dependent DNA repair in HEK293T cells | HEK293T ELG1-luciferase reporter, luminescence, 16 h; DNA damage induced by 5-fluorouridine | 330,000 tested, 2.3% active | Potency, µM (doses to about 46.1 µM), hits mostly inhibitors; note: nearly all actives have a fitted effect of over 55% in size
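DMSO vehicle served as the neutral condition. Each well held 2,000 cells given 5-fluorouridine plus compound; after 16 hr at 37 °C/5% CO2, ONE-Glo was added and luciferase measured 30 min later.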
ELG1 genotoxic = induces genotoxicity in HEK293T cells with luciferase-tagged ELG1. Potency, µM (doses to about 46 µM), hits mostly activators. HEK293T ELG1-luciferase reporter, luminescence, 16 h. 330,000 tested, 1.3% active; note: nearly all actives have a fitted effect of over 60% in size
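Genotoxicity was scored as increased ELG1-luciferase reporter signal, measured by ONE-Glo luminescence (30 min, room temperature). Compound or vehicle exposure of the HEK293T reporter cells lasted 16 hr at 37°C.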
SMN2 splice enh = SMN2 splice variant enhancement; Potency, µM (highest dose often 46.1 µM), actives largely listed as activators; AID 1458; 210,000 tested, 2.8% active; HEK293 SMN2-luciferase splicing reporter, luminescence, 30-36 h; note: nearly all actives have a fitted effect of over 55% in size
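qHTS luciferase splicing reporter: luminescence rises when SMN2 exon 7 is included in transfected HEK293 cells. Compound exposure lasted 30-36 h at 37C, with 4.5 mM final sodium butyrate as control, followed by a ONE-Glo read.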
NPC1 promoter act = activates the NPC1 promoter; 320,000 tested, 2.4% active; Huh7 NPC1 promoter luciferase reporter, 24 h; AID 485313; Potency, µM (titrated, usually from 9.22 µM), usual class: activators; note: nearly all actives have a fitted effect of over 60% in size
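Luminescence from an NPC1 promoter-driven luciferase reporter in stably transfected Huh7 cells was measured after 24 h compound treatment at 37 °C, followed by 10 min ambient incubation with luciferase detection reagent.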
Rab9 promoter act = activators of Rab9 promoter | AID 485297 | 320,000 tested, 2.8% active | Potency, µM (titrated, usually from 9.22 µM), most hits filed as activators | Huh7 Rab9 promoter-luciferase reporter, luminescence, 24 h; note: nearly all actives have a fitted effect of over 60% in size
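Huh7 reporter line, Rab9 promoter upstream of luciferase. Compound exposure 24 h at 37 °C in reduced-serum medium with 10% FBS. Read-out: luminescence.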
FLuc modulator = firefly luciferase modulation, counter-screen for miR-21 project. Potency, µM (top dose mostly 57.5 µM), most hits filed as inhibitors. P08659. purified FLuc, Km substrates, luminescence inhibition. 360,000 tested, 6.9% active. AID 588342; note: nearly all actives have a fitted effect of over 55% in size
Target sequence (P08659 whole entry, looked up): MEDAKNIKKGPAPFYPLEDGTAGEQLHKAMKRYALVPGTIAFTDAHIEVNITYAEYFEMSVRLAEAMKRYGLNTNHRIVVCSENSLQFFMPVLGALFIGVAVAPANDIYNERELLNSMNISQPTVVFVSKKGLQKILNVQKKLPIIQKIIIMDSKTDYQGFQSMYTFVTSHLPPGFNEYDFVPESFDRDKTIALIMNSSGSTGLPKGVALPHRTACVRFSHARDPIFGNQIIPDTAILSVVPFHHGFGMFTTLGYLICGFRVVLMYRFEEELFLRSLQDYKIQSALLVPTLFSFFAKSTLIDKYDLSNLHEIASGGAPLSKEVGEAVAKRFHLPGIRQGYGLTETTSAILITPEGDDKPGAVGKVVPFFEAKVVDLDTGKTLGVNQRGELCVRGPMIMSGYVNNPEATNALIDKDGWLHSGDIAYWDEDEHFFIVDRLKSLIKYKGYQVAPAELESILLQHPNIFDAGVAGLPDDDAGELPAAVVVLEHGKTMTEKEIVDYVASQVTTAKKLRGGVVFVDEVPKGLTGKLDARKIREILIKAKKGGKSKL
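Purified P. pyralis luciferase (10nM final) with 10uM D-luciferin and 10uM ATP (Km levels) in 50mM Tris acetate pH 7.5, 10mM Mg acetate, 0.01% Tween-20, 0.05% BSA; qHTS 6-point titration, ~60 µM downward; luminescence read.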
Of the large screens only hits and unclear results are named; the others gave an inactive call. Sampled rows, rich in hits. Any-hit rate of the full collection: about 9.3%. Calls come from the whole dose curve; as a rule, active = well fitted curve in the direction sought with a large enough effect; inconclusive = small, poorly fitted or top-dose-only effect, or another doubt; inactive = no such curve, though single readings can be large; an effect the other way counts as inactive or inconclusive.

CCCCC(=O)OCC(=O)Nc1ccc(SC(F)F)cc1	FLuc modulator 21µM
CCc1ccc(NC(=S)N2CCCC(C(F)(F)F)C2)cc1 (stereo unspecified)	ELG1 DNA repair inconclusive, FLuc modulator 15µM
CC1CCCN(C(=S)Nc2ccc(F)cc2)C1 (stereo unspecified)	none
COc1cc(OC)cc(C(=O)Nc2ccc(-c3nc4cc(C(C)C)ccc4o3)cc2)c1	FLuc modulator 11µM (no result: ELG1 DNA repair, ELG1 genotoxic, NPC1 promoter act, Rab9 promoter act)
COc1ccc(-c2ncncc2-c2ccccc2)c(O)c1	ELG1 DNA repair inconclusive (no result: SMN2 splice enh)
O=C(Nc1nc2c(s1)CCCC2=O)c1cnccn1	ELG1 DNA repair inconclusive, ELG1 genotoxic 23.1µM, SMN2 splice enh 20µM, NPC1 promoter act inconclusive, Rab9 promoter act inconclusive, FLuc modulator inconclusive
CC(C)OC(=O)CSc1nnc(-c2cnccn2)n1Cc1ccco1	none (no result: ELG1 DNA repair, ELG1 genotoxic, NPC1 promoter act, Rab9 promoter act)
Cc1cc(-c2ccccc2)nc(N(C)N)c1S(C)(=O)=O	none
Cc1cc(C(=O)CSc2nnc3ccccn23)c(C)n1-c1ccccc1	ELG1 DNA repair inconclusive, ELG1 genotoxic inconclusive, NPC1 promoter act inconclusive, Rab9 promoter act inconclusive, FLuc modulator 0.19µM
Cc1ccc(C)c(/C=N/NC(=S)NC(C)C)c1	none
Cc1cc(=O)n2[nH]c(-c3ccco3)nc2n1	FLuc modulator inconclusive
CCCCCn1c(CN2CC(C)OC(C)C2)nc2c1c(=O)n(C)c(=O)n2C (stereo unspecified)	none
CCOCc1nnc(NC(=O)COc2ccc3c(c2)OCO3)s1	none (no result: SMN2 splice enh)
Cc1cnn(-c2cc(N/N=C/c3ccccc3F)ncn2)c1	ELG1 DNA repair inconclusive, ELG1 genotoxic inconclusive
CCOC(CNC(=O)c1ccc2nc(N3CCC(C)CC3)sc2c1)OCC	ELG1 DNA repair inconclusive, ELG1 genotoxic inconclusive, NPC1 promoter act inconclusive, Rab9 promoter act inconclusive, FLuc modulator 17µM
O=C(NCc1cccnc1)C(=O)Nc1nccs1	none
CC(OC(=O)/C=C/c1ccccc1)C(=O)Nc1ccc2c(c1)OCCO2 (stereo unspecified)	none (no result: SMN2 splice enh)
O=C(CCS(=O)(=O)c1ccccc1)Nc1ccc(-c2nc3ccccc3s2)cc1	ELG1 DNA repair inconclusive, ELG1 genotoxic inconclusive, SMN2 splice enh 1µM, NPC1 promoter act 1.6µM, Rab9 promoter act 0.5µM
CCCCOc1cccc(-c2cc(C(=O)NNC(=S)NCC)c3ccccc3n2)c1	ELG1 DNA repair inconclusive, ELG1 genotoxic inconclusive, FLuc modulator 1.51µM
CCOc1ccc(/C=C/C(=O)c2ccccc2)cc1	ELG1 DNA repair inconclusive, ELG1 genotoxic inconclusive, NPC1 promoter act 1.1µM, Rab9 promoter act 0.79µM, FLuc modulator 0.15µM (no result: SMN2 splice enh)
Cc1cc(Nc2ccccc2C)nc(-n2nc(C)cc2C)n1	none (no result: ELG1 DNA repair, ELG1 genotoxic, SMN2 splice enh, NPC1 promoter act, Rab9 promoter act)
O=C(Nc1cccc(-c2cnc3ccccc3n2)c1)c1cccc(NC(=O)c2ccco2)c1	ELG1 DNA repair 10.3µM, SMN2 splice enh inconclusive, FLuc modulator 10.7µM
N#C/C(=C\c1cc(Br)c(O)c(Br)c1)c1nc2ccccc2c(=O)[nH]1	FLuc modulator 15µM (no result: ELG1 DNA repair, ELG1 genotoxic, NPC1 promoter act, Rab9 promoter act)
N#C/C(=N\Nc1ccc(S(=O)(=O)N2CCCCC2)cc1)C(N)=S	ELG1 DNA repair inconclusive
C(=N\c1nc2ccccc2[nH]1)/c1cccs1	FLuc modulator 1.1µM
O=C(COc1ccc(Br)cc1Cl)NC1CCCCC1	ELG1 DNA repair inconclusive, ELG1 genotoxic inconclusive, SMN2 splice enh inconclusive, NPC1 promoter act 2.8µM, Rab9 promoter act 1.4µM, FLuc modulator 3µM
CCOc1ccc(S(=O)(=O)N2CCCC(C(=O)N3CCN(c4ccccc4)CC3)C2)cc1 (stereo unspecified)	none (no result: SMN2 splice enh)
Cc1ccc(-c2c[n+](Cc3cccc(Cl)c3)c3n2CCC3)cc1	ELG1 DNA repair 10µM (no result: SMN2 splice enh)
Cc1cc(Cl)c(S(=O)(=O)N2CCCCCC2)cc1OCC(=O)NC1CCCCC1	ELG1 DNA repair 9.2µM
COc1ccccc1NC(=O)C1Cc2ccccc2CN1C(=O)c1ccco1 (stereo unspecified)	none (no result: SMN2 splice enh)
COc1ccc(NC(=O)CN(C)C(=O)c2ccc(COc3ccccc3)cc2)cc1	none (no result: SMN2 splice enh)
Cc1ccc(CN2CCN(CC(=O)Nc3ccc(C)c(C)c3)S2(=O)=O)cc1	none (no result: ELG1 DNA repair, ELG1 genotoxic, SMN2 splice enh, NPC1 promoter act, Rab9 promoter act)
O=C(COc1ccc(Cl)cc1Cl)NC(=S)Nc1ccccc1C(=O)O	FLuc modulator 6.7µM (no result: SMN2 splice enh)
O=C(c1cccs1)N(C(=O)c1cccs1)c1ccc(Br)cn1	ELG1 DNA repair inconclusive, ELG1 genotoxic 2.1µM, SMN2 splice enh inconclusive, NPC1 promoter act inconclusive, Rab9 promoter act 1.6µM, FLuc modulator inconclusive
COc1cccc(-c2nc(CCl)cs2)c1	FLuc modulator 27µM
CCOC(=O)CNC(=O)CSc1nnc(SCC(=O)NCC(=O)OCC)s1	none
O=C(CC1S/C(=N/N=C/C=C/c2ccccc2)NC1=O)Nc1ccc(C(=O)O)cc1 (stereo unspecified)	FLuc modulator 13µM
Cc1cccc(N2CCN(Cc3cnc(Cl)s3)CC2C)c1 (stereo unspecified)	ELG1 DNA repair inconclusive
O=C(Nc1ccc(Cl)cc1)NC1CCS(=O)(=O)C1 (stereo unspecified)	none
CCn1c(SCC(=O)N/N=C/c2ccc(OC)c(OC)c2)nc2ccccc21	FLuc modulator 17µM
CCc1ccc(NC(=S)N2CCN(C)CC2)cc1	ELG1 DNA repair inconclusive, ELG1 genotoxic inconclusive, Rab9 promoter act inconclusive, FLuc modulator 6µM (no result: SMN2 splice enh)
COc1cc(Br)c(/C=C(\C#N)c2nc3ccccc3[nH]2)cc1OC	FLuc modulator 8.5µM (no result: ELG1 DNA repair, ELG1 genotoxic, NPC1 promoter act, Rab9 promoter act)
O=[N+]([O-])c1ccc(-c2csc(NN=C3CCCC3)n2)cc1	none (no result: SMN2 splice enh)
CCc1nnc(NC(=O)c2ccc3ccccc3n2)s1	ELG1 DNA repair inconclusive, SMN2 splice enh 2.8µM, NPC1 promoter act inconclusive, Rab9 promoter act 2.5µM, FLuc modulator 13µM
CCCCC(=O)Nc1nc(C)c(-c2csc(Nc3cc(OC)ccc3OC)n2)s1	ELG1 DNA repair 18µM
Nc1ccc(C2(c3ccc(N)cc3)OC(=O)c3ccccc32)cc1	none (no result: SMN2 splice enh)

Bioassay records: PubChem BioAssay, National Center for Advancing Translational Sciences (NCATS)
